{"source": "the supplement of paper PMC11417369", "note": "± gives the standard deviation of the averaged measurements. Over roughly 25,000 sequences, “ln(normalized median fluorescence intensity)” has its median near 10; the highest 2% begin near 12. This excerpt belongs to a sample that is enriched for the highest values.", "data": [{"system": "PfAP2-G AP2 domain (GST-tagged)", "test": "gcPBM binding intensity (ln(normalized median fluorescence intensity)); higher = stronger DNA binding", "summary_of_the_method": "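Each value is the highest Masliner-normalised natural-log median intensity across replicate spots of either orientation of a probe. The probes were primer-extended double-stranded 36-bp intergenic genomic sequences on an Agilent 4 × 180k array, alongside negative controls, exposed for 1 h to GST-tagged P. falciparum DNA-binding domains expressed in E. coli. Bound protein was picked up with Alexa488 anti-GST antibody and scanned at 488 nm.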", "values": [{"sequence": "TATTAAAAATGTTAAGTGCAAAAATAAAAATTGTGG [GTGCAC_site9854]", "gcPBM binding intensity (ln)": "10.2 ± 0.17"}, {"sequence": "GATACACCAAATAACTGTACGCACGTGTAATATTAA [XGTACX_site3441]", "gcPBM binding intensity (ln)": "11.6 ± 0.83"}, {"sequence": "ATTAAAAAAATATACGCACACAAAATGTAATAACAA [CACACA_site2439]", "gcPBM binding intensity (ln)": "10.4 ± 0.21"}, {"sequence": "ATGCATATAACTACGTGTACAAATATACACAAATAC [XGTACX_site8811]", "gcPBM binding intensity (ln)": "11.4 ± 0.86"}, {"sequence": "CTTATACTTCTACATCGTACAAAAGATGGTATAATT [XGTACX_site2698]", "gcPBM binding intensity (ln)": "10.8 ± 0.43"}, {"sequence": "TATTTACATTTTAGTAGTACATATATGTATATATAT [XGTACX_site6839]", "gcPBM binding intensity (ln)": "11.3 ± 0.79"}, {"sequence": "GAACCGTTTTTATGTAGTACATATGTATATATATAT [XGTACX_site1577]", "gcPBM binding intensity (ln)": "11.6 ± 1.1"}, {"sequence": "ATGTATATATATATATGTACATATTTTTTATATGTA [XGTACX_site441]", "gcPBM binding intensity (ln)": "11.2 ± 0.81"}, {"sequence": "ATATTATATTGGATGTTGCACTTAACAAAAGGATAT [GTGCAC_site9478]", "gcPBM binding intensity (ln)": "10.2 ± 0.23"}, {"sequence": "TATATATATTTATGTACACACATATATACCTTTCAT [CACACA_site5479]", "gcPBM binding intensity (ln)": "11.4 ± 0.86"}, {"sequence": "TTCTAAAAAGGGTGTACACAAACGAATGGAAAATAA [CACACA_site5483]", "gcPBM binding intensity (ln)": "11.6 ± 0.94"}, {"sequence": "ACCTAAAATAACTACACACACATAAAAAAAAAAAAA [CACACA_site2529]", "gcPBM binding intensity (ln)": "10.1 ± 0.47"}, {"sequence": "CCGCCATTGTACCATCCACACACATATATATATGTA [CACACA_site8866]", "gcPBM binding intensity (ln)": "10.9 ± 0.45"}, {"sequence": "TTTTATACATAAATGTGTACGTATATATAATGAATT [XGTACX_site2762]", "gcPBM binding intensity (ln)": "11.7 ± 1"}, {"sequence": "TTTGATGGTACACGTACACACCTTGCAAATATTTTT [CACACA_site4645]", "gcPBM binding intensity (ln)": "11.8 ± 1"}, {"sequence": "ATAACACAAAAAGGGGGTACAATAAAAAAAAAAAAA [XGTACX_site1652]", "gcPBM binding intensity (ln)": "11.5 ± 0.98"}, {"sequence": "GAAAAAAATGAAATTAGTACTTATCTTAAATTTTTA [XGTACX_site1018]", "gcPBM binding intensity (ln)": "10.8 ± 0.47"}, {"sequence": "TATAATGAACATATGTGTACATATATTTTTTAAATT [XGTACX_site8736]", "gcPBM binding intensity (ln)": "11.4 ± 0.72"}, {"sequence": "CTATACATATTATATAGTACTTTATTATTATGACTA [XGTACX_site1382]", "gcPBM binding intensity (ln)": "10.8 ± 0.45"}, {"sequence": "TTATATTTTTTAATTACACACAATTTTTATAAATAT [CACACA_site4148]", "gcPBM binding intensity (ln)": "9.985 ± 0.021"}, {"sequence": "TTTTTTTTTTTGTGAGTGCACGTATGAAGAGAAAAA", "gcPBM binding intensity (ln)": "10.9 ± 0.8"}, {"sequence": "ATAACAAAATAAAACACACACACAAATGTACAGATA [CACACA_site5358]", "gcPBM binding intensity (ln)": "11.1 ± 0.72"}, {"sequence": "CATCTTATATAATCATGTACATATAGAGACTTCTTT [XGTACX_site7685]", "gcPBM binding intensity (ln)": "11.1 ± 0.63"}, {"sequence": "TATATGCACTTAATATGTACACAAAAAAAAAAAAAA [XGTACX_site6199]", "gcPBM binding intensity (ln)": "11.5 ± 1.2"}, {"sequence": "TCTGTAGTTTTTTACAGTACTTTTAGGTAATACATA [XGTACX_site7417]", "gcPBM binding intensity (ln)": "11 ± 0.79"}, {"sequence": "ATAATGACTAAATTTAAACACACAAGGGGAGTTTAC [CACACA_site8209]", "gcPBM binding intensity (ln)": "9.725 ± 0.007"}, {"sequence": "TATAATTTATAAGTAGTGCATTTCTTTTCATTTTTA", "gcPBM binding intensity (ln)": "10.03 ± 0.057"}, {"sequence": "CATAAATACTATATATGTACGTAATTTTTAAAACAT [XGTACX_site7710]", "gcPBM binding intensity (ln)": "11.6 ± 0.83"}, {"sequence": "AATAAACATAGATGTACACACATATACAGATATATA [CACACA_site5570]", "gcPBM binding intensity (ln)": "11.5 ± 1"}, {"sequence": "TATATAAATAAATGTGTACACACATTAAAATCAAAC [CACACA_site8733]", "gcPBM binding intensity (ln)": "11.6 ± 1.1"}, {"sequence": "CAATAAAAATTAAAATGTACAAATAAATATAAATAT [XGTACX_site7265]", "gcPBM binding intensity (ln)": "10.8 ± 0.29"}, {"sequence": "AAATAAAATAAAAGCACACAAAATGTAAATAATTAT [CACACA_site2775]", "gcPBM binding intensity (ln)": "10.01 ± 0.035"}, {"sequence": "GACTTTTCATTTATAGTGCAAGTTTTTTTTTTTTTT [GTGCAC_site9698]", "gcPBM binding intensity (ln)": "10.1 ± 0.23"}, {"sequence": "ATAATTATATATTTATGTACGCATAAATATTTATAT [XGTACX_site5765]", "gcPBM binding intensity (ln)": "11.5 ± 1.2"}, {"sequence": "AAACCAAAAATAACACGTACAAAAATAAAAAGTATA [XGTACX_site4261]", "gcPBM binding intensity (ln)": "11.2 ± 0.74"}, {"sequence": "TTAAAAATGTTGGAAAGTACATATTTTTTAAAAGTA [XGTACX_site802]", "gcPBM binding intensity (ln)": "11.1 ± 0.61"}, {"sequence": "TATATATATTTTTGAAGTACTTATTACACTAGCATT [XGTACX_site8965]", "gcPBM binding intensity (ln)": "11.2 ± 0.61"}, {"sequence": "GTATAATTTAAAAAGTGTACATAAAGTTTTTATTAA [XGTACX_site1090]", "gcPBM binding intensity (ln)": "11.6 ± 0.81"}, {"sequence": "TATTTTGTTTTAAAAGTACACACTTTTAATTAGATT [CACACA_site1180]", "gcPBM binding intensity (ln)": "11.5 ± 1"}, {"sequence": "TAAACATTCTTATATAGTACCCATATTAAAATATAC [XGTACX_site8014]", "gcPBM binding intensity (ln)": "10.8 ± 0.58"}, {"sequence": "TAAATACATAGATGTACACACATTACAGATGTACAT [CACACA_site4692]", "gcPBM binding intensity (ln)": "11.7 ± 0.98"}, {"sequence": "GTATAACTTTTGCGCGTACACACATTTATCCTCTTT [CACACA_site208]", "gcPBM binding intensity (ln)": "11.7 ± 0.86"}, {"sequence": "AAGAATATTAATATAAATAAGTAAATAAATAAATAA [CACACA_negctrl_site417]", "gcPBM binding intensity (ln)": "9.78 ± 0.11"}, {"sequence": "AAATTGTAGCACCAAGCATGCTAAAAGGACATATGA [TGCATGCA_site717]", "gcPBM binding intensity (ln)": "10.8 ± 0.34"}, {"sequence": "ATAATCTGACAAATGTGTACACATATATATATATAT [XGTACX_site2379]", "gcPBM binding intensity (ln)": "11.6 ± 0.97"}, {"sequence": "TATATCATCATGTATGTACACACATACATATATTAT [CACACA_site8387]", "gcPBM binding intensity (ln)": "11.2 ± 0.72"}]}]}
